ATG4B inhibitor: ATG4B protease inhibitors, primary screen, biochemical, fluorescence, uHTS | ATG4B cleavage of LC3-PLA2, NBD-HPC fluorescence, 1 h | inhibition, % at 8.33 µM | actives 0.51% (n = 340,000) | AID 504462, 2011; in the data active = inhibition above about 40%
Calb FLC: C. albicans growth inhibition with fluconazole, primary screen, CaCi-2 strain, Alamar Blue fluorescence | AID 1979, 2009 | growth inhibition, % (concentration not given with the values) | C. albicans CaCi-2 (fluconazole-resistant clinical isolate) + fluconazole, 48 h | actives 0.57% (n = 300,000);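 active = growth inhibition above about 58% in most replicates, limit read from the data, passing the limit was not always enough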;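 also: all wells also contain fluconazole at 8 µg/ml as a sub-toxic cotreatment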
SUMO Mot1 rescue: yeast Mot1-301 growth rescue at high temperature, primary screen, SUMOylation pathway inhibitor project, S. cerevisiae, ATP luminescence, 38.5C; actives 1% (n = 320,000); growth rescue, % at 18.8 µM; S. cerevisiae Mot1-301 growth rescue; percent above DMSO median, 100 means doubled;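 active = every valid replicate shows activation above 250% relative to neutral control wells; inactive = the rest, any valid replicate at or below 250%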
FAS TE block: FAS thioesterase domain inhibitors, primary screen, biochemical, fluorescence intensity, uHTS. actives 0.67% (n = 360,000). AID 602261, 2012. recombinant FAS-TE, OMFH fluorogenic substrate, fluorescence endpoint. inhibition, % at 15 µM. Fatty acid synthase (Homo sapiens), P49327;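 active = compounds whose normalised, plate-corrected inhibition of enzyme fluorescence in the single-dose primary screen is 50% or more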
NadD inh: inhibitors of S. aureus NadD, primary screen, biochemical, colorimetric, uHTS | Nicotinate-nucleotide adenylyltransferase NadD (Staphylococcus aureus N315) | purified NadD enzyme, colorimetric absorbance read-out | inhibition, % at 20 µM | actives 0.78% (n = 360,000) | AID 602399, 2012; in the data active = inhibition above about 26%
NadD conf: inhibitors of S. aureus NadD, confirmation, biochemical, colorimetric, single concentration | purified S. aureus NadD, colorimetric enzyme assay | inhibition, % at 20 µM | shares compounds with NadD inh | actives 13% (n = 2,000); in the data active = inhibition mostly above about 42%, no sharp cut-off; inactive = mostly below about 42%
A number is an active result; ! = a repeat was not active. Rows were chosen to be rich in hits. Some 3.1% of all compounds tested hit in one or more screens of this group.

`COc1ccccc1CNC(=O)COC(=O)c1ccc(C(=O)c2ccccc2)cc1` gave ATG4B inhibitor inactive, SUMO Mot1 rescue inactive, FAS TE block inactive and NadD inh inactive.
COc1ccccc1/C=N/NC(=O)c1ccc(NC(=O)c2cccc([N+](=O)[O-])c2)cc1 was read as Calb FLC inactive and SUMO Mot1 rescue inactive.
`COCc1c(C(=O)NCc2ccccc2CN2CCCC2)oc2ccccc12` gave ATG4B inhibitor inactive, SUMO Mot1 rescue inactive, FAS TE block inactive and NadD inh inactive.
`CCC(=O)NC(c1cccs1)c1cc([N+](=O)[O-])c2cccnc2c1OC` (stereo not given) gave FAS TE block inactive, NadD inh 32.5 and NadD conf inactive.
Screening Oc1ccc(C[C@H]2CNC(=S)N2C[C@H]2CCCN2C[C@H](Cc2ccccc2)N2C[C@H](Cc3ccc(O)cc3)N(CCc3ccccc3)C2=S)cc1 returned FAS TE block inactive, NadD inh 46.1 and NadD conf inactive.
Screening O=C(NCC1COc2ccccc2O1)c1cccc(S(=O)(=O)N2CCOCC2)c1 (stereo not given) returned ATG4B inhibitor inactive, SUMO Mot1 rescue inactive, FAS TE block inactive and NadD inh inactive.
CC1CCN(C2=C(NS(=O)(=O)c3ccc(Cl)cc3)C(=O)c3ccccc3C2=O)CC1 was read as ATG4B inhibitor inactive, Calb FLC inactive, SUMO Mot1 rescue inactive, FAS TE block inactive and NadD inh inactive.
Screening Cc1cnc(NC(=O)c2cc3ccccc3o2)s1 returned ATG4B inhibitor inactive, Calb FLC inactive, SUMO Mot1 rescue inactive, FAS TE block inactive and NadD inh inactive.
For N=c1c(S(=O)(=O)c2ccc(Cl)cc2)cc2c(=O)n3ccccc3nc2n1Cc1ccco1 the results were ATG4B inhibitor inactive, Calb FLC inactive, SUMO Mot1 rescue inactive, FAS TE block inactive, NadD inh 42.9 and NadD conf inactive.
For Cc1cccc(C(=O)N=c2c(C#N)cc3c(=O)n4cccc(C)c4nc3n2Cc2ccco2)c1 the results were ATG4B inhibitor inactive, Calb FLC inactive, SUMO Mot1 rescue inactive, FAS TE block inactive, NadD inh 42.0 and NadD conf inactive.
Screening Cc1ccc(C(=O)OCC(=O)Nc2sc3c(c2C#N)CCCC3)cc1NC(=O)c1ccco1 returned ATG4B inhibitor inactive, Calb FLC inactive, SUMO Mot1 rescue inactive, FAS TE block inactive, NadD inh 58.7 and NadD conf inactive.
`CCOC(=O)c1sc(NNC(=O)c2ccc(C)cc2)nc1C` gave ATG4B inhibitor inactive, Calb FLC inactive, SUMO Mot1 rescue inactive, FAS TE block inactive and NadD inh inactive.
`CC(=O)NCc1nnc2c3ccccc3c(-c3ccccc3)nn12` gave ATG4B inhibitor inactive, Calb FLC inactive, SUMO Mot1 rescue inactive, FAS TE block inactive and NadD inh inactive.
Cc1ccc(-n2nc3c(c2NC(=O)c2cccs2)CSC3)cc1 was read as ATG4B inhibitor inactive, Calb FLC inactive, SUMO Mot1 rescue inactive, FAS TE block inactive, NadD inh 56.3 and NadD conf 77.2.
Screening Cc1cccc(OCC(=O)Nc2ccccc2N2CCCC2)c1C returned ATG4B inhibitor inactive, Calb FLC inactive, SUMO Mot1 rescue inactive, FAS TE block inactive and NadD inh inactive.
COc1ccc(Nc2ccc(OC)cc2)cc1 was read as ATG4B inhibitor inactive, Calb FLC inactive, SUMO Mot1 rescue inactive, FAS TE block inactive and NadD inh inactive.
`Cc1cccn2c(=O)c3cc(C#N)c(=NC(=O)c4ccccc4)n(Cc4ccco4)c3nc12` gave ATG4B inhibitor inactive, Calb FLC inactive, SUMO Mot1 rescue inactive, FAS TE block inactive, NadD inh 32.0! and NadD conf inactive.
COc1ccc(-n2nc(C(=O)NCC(=O)N3CCCC3)c3ccccc3c2=O)cc1Cl was read as ATG4B inhibitor inactive, Calb FLC inactive, SUMO Mot1 rescue inactive, FAS TE block inactive and NadD inh inactive.
For COc1ccc2nc(-n3c(O)c(C4=c5ccccc5=NC4=O)[nH]c3=S)sc2c1 the results were ATG4B inhibitor inactive, Calb FLC inactive, SUMO Mot1 rescue inactive, FAS TE block inactive, NadD inh 51.7 and NadD conf inactive.
`Cc1ccc(C2(c3ccc(C)cc3)CC2C(=O)Nc2ccc([N+](=O)[O-])cc2O)cc1` (stereo not given) gave ATG4B inhibitor inactive, Calb FLC inactive, SUMO Mot1 rescue inactive, FAS TE block inactive, NadD inh 47.5 and NadD conf inactive.
Cn1c(=O)c2c(ncn2CC(=O)N2CCCc3ccccc32)n(C)c1=O was read as ATG4B inhibitor inactive, Calb FLC inactive, SUMO Mot1 rescue inactive, FAS TE block inactive and NadD inh inactive.
Screening Cc1ccc(C)c2nc3sc(C(=O)N4CCCc5ccccc54)c(N)c3cc12 returned ATG4B inhibitor inactive, Calb FLC inactive, SUMO Mot1 rescue inactive, FAS TE block inactive, NadD inh 32.4 and NadD conf inactive.
Screening O=C1Nc2ccccc2N(C(=O)c2ccc(-c3ccccc3)cc2)C1c1nc2ccccc2[nH]1 (stereo not given) returned FAS TE block inactive, NadD inh 31.4 and NadD conf inactive.
Cc1ccc2c(c1)c1c(n2CC(O)CN2CCOCC2)CCCC1 (stereo not given) was read as Calb FLC inactive and SUMO Mot1 rescue inactive.
CCOc1ccc(NS(=O)(=O)c2ccc(Cl)c(N=Nc3c(O)[nH]c(=S)[nH]c3=O)c2)cc1Br was read as FAS TE block inactive, NadD inh 38.8 and NadD conf 63.0.
Screening Cc1ccc(C)c(N2CCN(S(=O)(=O)c3ccc4[nH]c(=O)c(=O)[nH]c4c3)CC2)c1 returned ATG4B inhibitor inactive, Calb FLC inactive, SUMO Mot1 rescue inactive, FAS TE block inactive, NadD inh 32.1 and NadD conf 53.5.
For CN(C)c1ccc(NC(=O)Nc2nc(C(N)C3CCCCC3)cs2)cc1 (stereo not given) the results were FAS TE block inactive and NadD inh inactive.
O=C(COC(=O)c1c2c(nc3ccccc13)/C(=C/c1ccco1)CC2)NC1CCCC1 was read as ATG4B inhibitor inactive, Calb FLC inconclusive, FAS TE block inactive, NadD inh 52.3 and NadD conf 64.0.
